# Assay results as given in the supplement of paper PMC4466140.
# Legend:
# Assay in all cases: SPOT peptide array binding signal intensity (averaged, normalized) (arbitrary units (background-subtracted, floor 0; scale differs between SH3 domains)); higher = stronger binding of the SH3 domain to the peptide
# [1] = molecular target: AgAbp1
# How it was run: (§1)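 GST-fused SH3 domains, from four yeast species, were produced in E. coli BL21(DE3) and captured on glutathione Sepharose. Membranes of cellulose carrying synthetic 15-mer peptides, in which cysteines had been replaced by serines, were exposed to each domain at 10 μg/ml overnight at 4°C in TBS-based blocking buffer. After anti-GST antibody, an HRP anti-mouse secondary and luminol, spots were imaged and quantified using Genespotter. Binding signal is normalized and background-subtracted spot intensity, averaged over replicates, in arbitrary units that differ between domains.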
# [2] = molecular target: AgBbc1
# How it was run: as §1
# [3] = molecular target: AgBem1-D1
# How it was run: as §1
# [4] = molecular target: AgBzz1-D1
# How it was run: as §1
# [5] = molecular target: AgBzz1-D2
# How it was run: as §1
# [6] = molecular target: AgCyk3
# How it was run: as §1
# [7] = molecular target: AgFus1
# How it was run: as §1
# [8] = molecular target: AgHof1
# How it was run: as §1
# [9] = molecular target: AgHse1
# How it was run: as §1
# [10] = molecular target: AgLsb1
# How it was run: as §1
# [11] = molecular target: AgLsb4
# How it was run: as §1
# [12] = molecular target: AgMyo5
# How it was run: as §1
# [13] = molecular target: AgNbp2
# How it was run: as §1
# [14] = molecular target: AgRvs167
# How it was run: as §1
# [15] = molecular target: AgSho1
# How it was run: as §1
# [16] = molecular target: AgSla1-D1-D2
# How it was run: as §1
# [17] = molecular target: AgSla1-D3
# How it was run: as §1
# [18] = molecular target: CaAbp1-D1
# How it was run: as §1
# [19] = molecular target: CaAbp1-D2
# How it was run: as §1
# [20] = molecular target: CaBbc1
# How it was run: as §1
# [21] = molecular target: CaBem1-D1
# How it was run: as §1
# [22] = molecular target: CaBzz1-D1
# How it was run: as §1
# [23] = molecular target: CaBzz1-D2
# How it was run: as §1
# [24] = molecular target: CaCyk3
# How it was run: as §1
# [25] = molecular target: CaFus1
# How it was run: as §1
# [26] = molecular target: CaHof1
# How it was run: as §1
# [27] = molecular target: CaHse1
# How it was run: as §1
# [28] = molecular target: CaLsb1
# How it was run: as §1
# [29] = molecular target: CaLsb4
# How it was run: as §1
# [30] = molecular target: CaMyo5
# How it was run: as §1
# [31] = molecular target: CaNbp2
# How it was run: as §1
# [32] = molecular target: CaRvs167
# How it was run: as §1
# [33] = molecular target: CaRvs167-3
# How it was run: as §1
# [34] = molecular target: CaSho1
# How it was run: as §1
# [35] = molecular target: CaSla1-D1-D2
# How it was run: as §1
# [36] = molecular target: CaSla1-D3
# How it was run: as §1
# [37] = molecular target: ScAbp1
# How it was run: as §1
# [38] = molecular target: ScBbc1
# How it was run: as §1
# [39] = molecular target: ScBem1-D1
# How it was run: as §1
# [40] = molecular target: ScBzz1-D1
# How it was run: as §1
# [41] = molecular target: ScBzz1-D2
# How it was run: as §1
# [42] = molecular target: ScCyk3
# How it was run: as §1
# [43] = molecular target: ScFus1
# How it was run: as §1
# [44] = molecular target: ScHof1
# How it was run: as §1
# [45] = molecular target: ScHse1
# How it was run: as §1
# [46] = molecular target: ScLsb1
# How it was run: as §1
# [47] = molecular target: ScLsb2
# How it was run: as §1
# [48] = molecular target: ScLsb3
# How it was run: as §1
# [49] = molecular target: ScLsb4
# How it was run: as §1
# [50] = molecular target: ScMyo3
# How it was run: as §1
# [51] = molecular target: ScMyo5
# How it was run: as §1
# [52] = molecular target: ScNbp2
# How it was run: as §1
# [53] = molecular target: ScPex13
# How it was run: as §1
# [54] = molecular target: ScRvs167
# How it was run: as §1
# [55] = molecular target: ScSho1
# How it was run: as §1
# [56] = molecular target: ScSla1-D1-D2
# How it was run: as §1
# [57] = molecular target: ScSla1-D3
# How it was run: as §1
# [58] = molecular target: SpAbp1-D1
# How it was run: as §1
# [59] = molecular target: SpBbc1
# How it was run: as §1
# [60] = molecular target: SpBzz1-D1
# How it was run: as §1
# [61] = molecular target: SpBzz1-D2
# How it was run: as §1
# [62] = molecular target: SpCyk3
# How it was run: as §1
# [63] = molecular target: SpHof1
# How it was run: as §1
# [64] = molecular target: SpHof1-2
# How it was run: as §1
# [65] = molecular target: SpHof1-3
# How it was run: as §1
# [66] = molecular target: SpHse1
# How it was run: as §1
# [67] = molecular target: SpLsb1
# How it was run: as §1
# [68] = molecular target: SpLsb4
# How it was run: as §1
# [69] = molecular target: SpMyo1
# How it was run: as §1
# [70] = molecular target: SpNbp2
# How it was run: as §1
# [71] = molecular target: SpPex13
# How it was run: as §1
# [72] = molecular target: SpRvs167
# How it was run: as §1
# [73] = molecular target: SpSla1-D1-D2
# How it was run: as §1
# [74] = molecular target: SpSla1-D3
# How it was run: as §1
binder,measurement,setting,value
LKHGWKPLRPIKLIS,SPOT peptide array binding signal intensity,[1],1400
same,SPOT peptide array binding signal intensity,[2],72.8
same,SPOT peptide array binding signal intensity,[3],12
same,SPOT peptide array binding signal intensity,[4],31
same,SPOT peptide array binding signal intensity,[5],≤ 0
same,SPOT peptide array binding signal intensity,[6],≤ 0
same,SPOT peptide array binding signal intensity,[7],141
same,SPOT peptide array binding signal intensity,[8],21.5
same,SPOT peptide array binding signal intensity,[9],252
same,SPOT peptide array binding signal intensity,[10],≤ 0
same,SPOT peptide array binding signal intensity,[11],≤ 0
same,SPOT peptide array binding signal intensity,[12],≤ 0
same,SPOT peptide array binding signal intensity,[13],41
same,SPOT peptide array binding signal intensity,[14],5.33
same,SPOT peptide array binding signal intensity,[15],32
same,SPOT peptide array binding signal intensity,[16],206
same,SPOT peptide array binding signal intensity,[17],3.5
same,SPOT peptide array binding signal intensity,[18],398
same,SPOT peptide array binding signal intensity,[19],1860
same,SPOT peptide array binding signal intensity,[20],364
same,SPOT peptide array binding signal intensity,[21],23
same,SPOT peptide array binding signal intensity,[22],≤ 0
same,SPOT peptide array binding signal intensity,[23],46.5
same,SPOT peptide array binding signal intensity,[24],7
same,SPOT peptide array binding signal intensity,[25],850
same,SPOT peptide array binding signal intensity,[26],≤ 0
same,SPOT peptide array binding signal intensity,[27],193
same,SPOT peptide array binding signal intensity,[28],≤ 0
same,SPOT peptide array binding signal intensity,[29],176
same,SPOT peptide array binding signal intensity,[30],≤ 0
same,SPOT peptide array binding signal intensity,[31],252
same,SPOT peptide array binding signal intensity,[32],14.8
same,SPOT peptide array binding signal intensity,[33],24.8
same,SPOT peptide array binding signal intensity,[34],201
same,SPOT peptide array binding signal intensity,[35],27.5
same,SPOT peptide array binding signal intensity,[36],10
same,SPOT peptide array binding signal intensity,[37],296
same,SPOT peptide array binding signal intensity,[38],9.75
same,SPOT peptide array binding signal intensity,[39],9
same,SPOT peptide array binding signal intensity,[40],6.5
same,SPOT peptide array binding signal intensity,[41],20
same,SPOT peptide array binding signal intensity,[42],10
same,SPOT peptide array binding signal intensity,[43],50
same,SPOT peptide array binding signal intensity,[44],≤ 0
same,SPOT peptide array binding signal intensity,[45],478
same,SPOT peptide array binding signal intensity,[46],16.5
same,SPOT peptide array binding signal intensity,[47],≤ 0
same,SPOT peptide array binding signal intensity,[48],527
same,SPOT peptide array binding signal intensity,[49],4
same,SPOT peptide array binding signal intensity,[50],≤ 0
same,SPOT peptide array binding signal intensity,[51],≤ 0
same,SPOT peptide array binding signal intensity,[52],550
same,SPOT peptide array binding signal intensity,[53],37.5
same,SPOT peptide array binding signal intensity,[54],≤ 0
same,SPOT peptide array binding signal intensity,[55],1040
same,SPOT peptide array binding signal intensity,[56],50
same,SPOT peptide array binding signal intensity,[57],6.5
same,SPOT peptide array binding signal intensity,[58],166
same,SPOT peptide array binding signal intensity,[59],0.75
same,SPOT peptide array binding signal intensity,[60],362
same,SPOT peptide array binding signal intensity,[61],0.5
same,SPOT peptide array binding signal intensity,[62],≤ 0
same,SPOT peptide array binding signal intensity,[63],93
same,SPOT peptide array binding signal intensity,[64],18.8
same,SPOT peptide array binding signal intensity,[65],445
same,SPOT peptide array binding signal intensity,[66],294
same,SPOT peptide array binding signal intensity,[67],≤ 0
same,SPOT peptide array binding signal intensity,[68],161
same,SPOT peptide array binding signal intensity,[69],≤ 0
same,SPOT peptide array binding signal intensity,[70],246
same,SPOT peptide array binding signal intensity,[71],8
same,SPOT peptide array binding signal intensity,[72],7.5
same,SPOT peptide array binding signal intensity,[73],≤ 0
same,SPOT peptide array binding signal intensity,[74],≤ 0
